Measurements: PubChem BioAssay (EPA / NIEHS)
Activity calls are given as the source filed them. How the source made its calls: active means hit-call score of the fitted dose curve at least 0.9, where 1 is the maximum; inactive means score below 0.9.

Legend:
[1] = ATG_CRE_CIS: Attagene CIS-FACTORIAL HepG2 Assay for human cAMP Responsive Element (CRE) binding protein 3 (AID 2282926); conditions: HepG2 CRE cis-reporter, Attagene multiplexed mRNA; actives raise or lower the signal
In short: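 Capillary electrophoresis of 6-FAM-labelled, HpaI-digested PCR products quantified reporter transcripts. These came from HepG2 transiently transfected with cis-element reporters and exposed to test chemicals for 24 hours, with DMSO defining baseline activity.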

[2] = ATG_CMV_CIS: Attagene CIS-FACTORIAL HepG2 Assay for human CMV (Internal Marker) (AID 2282928); conditions: HepG2 CMV promoter reporter, transcription factor profiling; actives raise or lower the signal;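 further: endpoint acts as a background internal control marker rather than a target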
In short: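 Bidirectional fits against DMSO are applied to reporter mRNA, read by RT-PCR with capillary electrophoresis, from HepG2 cells exposed 24 h. The endpoint serves as an internal CMV background marker within the cis-factorial reporter panel.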

[3] = ATG_DR4_LXR_CIS: Attagene CIS-FACTORIAL HepG2 Assay for human Liver X Receptor (LXR), DR4 submotif (AID 2282929); conditions: HepG2 Attagene DR4 cis-reporter, mRNA transcription; actives raise or lower the signal
In short: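 The endpoint is DR4-element-driven reporter transcripts after 24 h chemical exposure of transfected HepG2 cells. These were measured via RT-PCR and capillary electrophoresis, and gain or loss of signal was fitted relative to DMSO controls.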

[4] = biological target: Aryl hydrocarbon receptor (Homo sapiens) (UniProt P35869); assay: ATG_Ahr_CIS: Attagene CIS-FACTORIAL HepG2 Assay for human Aryl Hydrocarbon Receptor (Ahr) (AID 2282930); conditions: HepG2 AhR cis-factorial reporter transcription; actives raise or lower the signal
Sequence of Aryl hydrocarbon receptor (Homo sapiens) (P35869 whole entry, looked up): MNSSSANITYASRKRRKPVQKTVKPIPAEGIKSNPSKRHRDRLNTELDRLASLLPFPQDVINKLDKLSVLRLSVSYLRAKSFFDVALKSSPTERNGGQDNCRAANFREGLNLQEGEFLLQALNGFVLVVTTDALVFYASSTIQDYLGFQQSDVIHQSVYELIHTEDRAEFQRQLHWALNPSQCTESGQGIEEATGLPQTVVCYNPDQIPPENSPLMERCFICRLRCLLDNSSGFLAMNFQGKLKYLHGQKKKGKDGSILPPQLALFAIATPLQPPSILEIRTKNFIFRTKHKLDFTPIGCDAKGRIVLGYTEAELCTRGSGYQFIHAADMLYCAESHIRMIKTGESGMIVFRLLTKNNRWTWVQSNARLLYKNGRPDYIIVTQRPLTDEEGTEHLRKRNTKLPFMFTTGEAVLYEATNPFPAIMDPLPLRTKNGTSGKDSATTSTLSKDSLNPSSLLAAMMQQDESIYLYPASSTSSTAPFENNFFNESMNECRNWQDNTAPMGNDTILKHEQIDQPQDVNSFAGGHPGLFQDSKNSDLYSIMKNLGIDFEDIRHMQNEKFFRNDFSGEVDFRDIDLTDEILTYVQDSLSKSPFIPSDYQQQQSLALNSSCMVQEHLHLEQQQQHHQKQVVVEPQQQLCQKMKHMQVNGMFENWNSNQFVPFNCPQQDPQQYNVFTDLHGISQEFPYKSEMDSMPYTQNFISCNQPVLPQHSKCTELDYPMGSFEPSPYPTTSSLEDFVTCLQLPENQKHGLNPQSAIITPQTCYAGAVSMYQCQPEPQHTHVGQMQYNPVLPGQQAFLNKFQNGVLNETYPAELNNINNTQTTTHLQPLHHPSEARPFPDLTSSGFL
In short: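 Reporter mRNA levels, quantified by RT-PCR and fluorescent capillary electrophoresis, reflect endogenous AhR transcriptional activity in HepG2 cells carrying transfected cis-promoter reporter constructs. Readout at 24 h post-dose; gain or loss fitted against DMSO baseline.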

[5] = ATG_AP_1_CIS: Attagene CIS-FACTORIAL HepG2 Assay for human Activator Protein 1 (AP-1) (AID 2282931); conditions: HepG2 Attagene cis-factorial AP-1 reporter mRNA; actives raise or lower the signal
In short: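 Readout is reporter transcript level from endogenous transcription factor activity, quantified by RT-PCR with fluorescent primer extension and capillary electrophoresis. Transiently transfected HepG2 cells, 24 h exposure. Curves fitted both directions versus DMSO.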

[6] = ATG_AP_2_CIS: Attagene CIS-FACTORIAL HepG2 Assay for human Activator Protein 2 (AP-2) (AID 2282932); conditions: HepG2 AP-2 cis-reporter, Attagene transcription factor profiling; actives raise or lower the signal
In short: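 Transiently transfected HepG2 cells are exposed to chemical for 24 h. Reporter transcripts are then measured as fluorescence following RT-PCR and capillary separation, and gain- or loss-of-signal is fitted relative to DMSO.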

[7] = ATG_BRE_CIS: Attagene CIS-FACTORIAL HepG2 Assay for human Bone Morphogenetic Protein (BMP) Response Element (BRE) (AID 2282933); conditions: HepG2 BMP response element reporter, Attagene transcription factor profiling; actives raise or lower the signal
In short: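 Endogenous transcription factor activity read in transiently transfected HepG2 cells after 24 h chemical exposure. Bidirectional curve fitting against DMSO; readout is reporter transcript level by RT-PCR with capillary electrophoresis of labelled products.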

[8] = biological target: Transcription factor E2F1 (Homo sapiens) (UniProt Q01094); assay: ATG_E2F_CIS: Attagene CIS-FACTORIAL HepG2 Assay for human E2F Transcription Factor 1 (AID 2282935); conditions: HepG2 Attagene cis-reporter, E2F reporter RNA transcripts; actives raise or lower the signal
Sequence of Transcription factor E2F1 (Homo sapiens) (Q01094 whole entry, looked up): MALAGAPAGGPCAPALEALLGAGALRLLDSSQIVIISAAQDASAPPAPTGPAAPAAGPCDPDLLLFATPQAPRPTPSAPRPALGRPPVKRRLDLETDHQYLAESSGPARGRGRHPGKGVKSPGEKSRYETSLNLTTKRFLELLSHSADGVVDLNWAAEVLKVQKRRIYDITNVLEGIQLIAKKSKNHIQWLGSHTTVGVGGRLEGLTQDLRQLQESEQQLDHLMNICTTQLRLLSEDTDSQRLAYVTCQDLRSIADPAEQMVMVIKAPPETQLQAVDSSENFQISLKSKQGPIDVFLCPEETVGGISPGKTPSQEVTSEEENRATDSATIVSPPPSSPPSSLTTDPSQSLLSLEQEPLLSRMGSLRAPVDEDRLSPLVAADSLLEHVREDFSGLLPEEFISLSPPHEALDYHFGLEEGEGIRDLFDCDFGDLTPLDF
In short: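 Fluorescent RT-PCR products, digested with HpaI for 2 h at 37 C, are separated by capillary electrophoresis. Source RNA comes from transfected HepG2 cultures treated for 24 h.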

[9] = biological target: CCAAT/enhancer-binding protein beta (Homo sapiens) (UniProt P17676); assay: ATG_C_EBP_CIS: Attagene CIS-FACTORIAL HepG2 Assay for human CCAAT/Enhancer Binding Protein (C/EBP) beta (AID 2282927); conditions: HepG2 Attagene cis-factorial transcription factor reporter; actives raise or lower the signal
Sequence of CCAAT/enhancer-binding protein beta (Homo sapiens) (P17676 whole entry, looked up, the tested form may be a part): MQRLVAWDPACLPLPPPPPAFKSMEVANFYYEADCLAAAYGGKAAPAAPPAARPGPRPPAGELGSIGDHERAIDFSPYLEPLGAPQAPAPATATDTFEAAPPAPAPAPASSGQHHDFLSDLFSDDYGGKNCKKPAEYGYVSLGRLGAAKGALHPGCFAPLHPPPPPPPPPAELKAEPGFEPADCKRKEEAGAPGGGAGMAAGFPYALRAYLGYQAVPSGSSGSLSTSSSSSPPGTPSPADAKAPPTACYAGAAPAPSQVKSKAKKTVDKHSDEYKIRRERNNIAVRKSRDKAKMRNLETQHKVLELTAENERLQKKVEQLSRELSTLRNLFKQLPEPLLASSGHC
In short: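 Endogenous C/EBPb-driven reporter transcripts measured in transfected human HepG2 cells at 24 h via RT-PCR and capillary electrophoresis of labelled fragments. Activity fitted in both directions relative to DMSO baseline.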

[10] = biological target: Retinoic acid receptor alpha (Homo sapiens) (UniProt P10276); assay: ATG_DR5_RAR_CIS: Attagene CIS-FACTORIAL HepG2 Assay for human Retinoic Acid Receptor Alpha (RARE), DR5 submotif (AID 2282934); conditions: HepG2 Attagene cis-factorial RARE DR5 reporter, mRNA; actives raise or lower the signal;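 on AC50: reporter responds to endogenous RAR alpha beta and gamma in HepG2 not RARA alone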
Sequence of Retinoic acid receptor alpha (Homo sapiens) (P10276 whole entry, looked up): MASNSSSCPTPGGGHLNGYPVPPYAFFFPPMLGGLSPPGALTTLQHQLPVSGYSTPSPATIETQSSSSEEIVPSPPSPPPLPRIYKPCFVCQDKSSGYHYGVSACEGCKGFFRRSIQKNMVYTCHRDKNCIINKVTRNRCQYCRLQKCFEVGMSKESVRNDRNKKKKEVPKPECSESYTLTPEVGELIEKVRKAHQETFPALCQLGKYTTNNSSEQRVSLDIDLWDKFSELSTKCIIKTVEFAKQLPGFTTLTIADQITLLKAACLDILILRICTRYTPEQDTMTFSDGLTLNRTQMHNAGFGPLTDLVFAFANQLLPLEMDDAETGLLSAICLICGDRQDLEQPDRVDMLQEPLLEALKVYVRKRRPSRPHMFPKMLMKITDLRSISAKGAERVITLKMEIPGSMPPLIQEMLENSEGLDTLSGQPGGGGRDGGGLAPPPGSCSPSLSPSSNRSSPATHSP
In short: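 Reporter transcripts from a DR5-regulated unit, measured via RT-PCR plus capillary electrophoresis, reflect endogenous RAR activity in transiently transfected human HepG2 liver cells. Exposure lasted 24 h; gain or loss of signal scored against DMSO.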

Measured: AC50

O=[N+]([O-])c1ccc(Oc2ccc(Cl)cc2Cl)cc1
active: [2] 100 µM | [3] 48.1 µM | [4] 68.6 µM | [7] 56.4 µM
inactive: [1] | [5] | [6] | [8]

CCOC(=O)[C@]1(c2ccccc2)Oc2ccccc2[C@@H]1N
active: [1] 20.3 µM | [9] 33 µM | [2] 33 µM | [3] 52.4 µM | [5] 40 µM | [6] 55.1 µM
inactive: [4] | [8]

CC(C)(OOC(C)(C)c1ccccc1)c1ccccc1
active: [1] 57.4 µM | [9] 59.3 µM | [2] 48.7 µM | [3] 63.9 µM | [5] 57.5 µM
inactive: [4] | [6] | [8]

Oc1ccccc1Cl
not listed: [7] | [10]
inactive: all other assays above

O=C(N[C@H](c1ccccc1)[C@@H]1CN2CCC1CC2)c1c(Cl)ccc(C(F)(F)F)c1Cl
not listed: [7] | [10]
inactive: all other assays above

O=Cc1ccco1
not listed: [9]
inactive: all other assays above

Nc1ccc([N+](=O)[O-])cc1
not listed: [4] | [7] | [10]
inactive: all other assays above

[O-][Cl+]O
not listed: [9]
inactive: all other assays above

Clc1ccc(C(c2ccc(Cl)cc2)C(Cl)Cl)cc1
active: [1] 54.5 µM | [9] 54.8 µM | [2] 52.9 µM | [3] 17.1 µM | [5] 50.9 µM | [6] 54.5 µM
inactive: [4] | [8]

CCCSC(=O)N(CCC)CCC
not listed: [9] | [10]
inactive: all other assays above

Clc1ccccc1Cl
not listed: [9] | [10]
inactive: all other assays above

c1ccc(C2CO2)cc1 (stereo not drawn)
not listed: [7] | [10]
inactive: all other assays above

Oc1ccc2ccc3cccc4ccc1c2c34
active: [3] 11.1 µM
not listed: [4] | [10]
inactive: all other assays above

c1ccc2c(c1)oc1ccccc12
not listed: [4] | [10]
inactive: all other assays above

CC(C)COC(=O)c1ccccc1C(=O)OCC(C)C
inactive: [9] | [4] | [6] | [8]
active: [1] 59.3 µM | [2] 67.5 µM | [3] 73 µM | [5] 70.3 µM

COP(=S)(OC)SCN1C(=O)c2ccccc2C1=O
not listed: [7] | [10]
inactive: all other assays above

Nc1ccc(Cl)cc1N
active: [2] 6.32 µM | [4] 0.431 µM | [5] 9.15 µM
inactive: [1] | [3] | [6] | [8]

Cc1ccc(N)cc1
not listed: [9] | [10]
inactive: all other assays above

[Cl-].[Cl-].[Hg+2]
active: [3] 33.4 µM
not listed: [9] | [10]
inactive: all other assays above

Cc1ccc([N+](=O)[O-])cc1
not listed: [9] | [10]
inactive: all other assays above

CC(C)N(Cc1ccccc1)C(=O)C(C)(C)C
not listed: [7] | [9]
inactive: all other assays above

CNC(=O)Oc1cccc2c1OC(C)(C)C2
active: [4] 65.6 µM
not listed: [9] | [10]
inactive: all other assays above

c1ccc(N=Nc2ccccc2)cc1
inactive: [1] | [2] | [5] | [6] | [8]
active: [3] 100 µM | [4] 125 µM

O=C(Nc1ccccc1)c1ccccc1I
active: [3] 157 µM
not listed: [7] | [9]
inactive: all other assays above

Brc1ccc(Oc2ccccc2)cc1
active: [3] 155 µM
not listed: [9] | [10]
inactive: all other assays above

CCN(CC)N=O
not listed: [7] | [9]
inactive: all other assays above

ClC1=C(Cl)C2(Cl)C3C(Cl)C=CC3C1(Cl)C2(Cl)Cl (stereo not drawn)
active: [2] 100 µM | [3] 40.1 µM | [5] 154 µM
not listed: [7] | [9]
inactive: all other assays above

COC(=O)c1ccccc1N
active: [4] 43.8 µM
not listed: [7] | [9] | [10]
inactive: all other assays above

Cc1ccc(N)c(N)c1
active: [2] 33.3 µM | [5] 27.5 µM
inactive: [1] | [3] | [6] | [8]

CCCCCCCCCCCCCN1CC(C)OC(C)C1 (stereo not drawn)
active: [2] 33.4 µM | [5] 50.9 µM | [7] 50 µM
not listed: [9] | [10]
inactive: all other assays above

O=P(OCCCl)(OCCCl)OCCCl
not listed: [7] | [9]
inactive: all other assays above

c1ccc2c(c1)-c1cccc3cccc-2c13
not listed: [4] | [7] | [9]
inactive: all other assays above

N#CC(Br)Br
not listed: [7] | [9] | [10]
inactive: all other assays above

Clc1ccc(C(c2ccc(Cl)cc2)C(Cl)(Cl)Cl)cc1
active: [2] 30.2 µM | [3] 27.6 µM | [5] 51.4 µM
inactive: [1] | [4] | [6] | [8]

CCC(C)c1ccc(O)cc1 (stereo not drawn)
active: [1] 59.7 µM | [2] 65.8 µM | [3] 100 µM | [5] 69.8 µM
inactive: [6] | [8]

CC(O)CCO (stereo not drawn)
not listed: [9] | [10]
inactive: all other assays above

CC(C)(C)OOC(C)(C)CCC(C)(C)OOC(C)(C)C
active: [2] 90.1 µM | [3] 100 µM | [5] 100 µM | [7] 161 µM
inactive: [1] | [6] | [8]

OCCCBr
not listed: [9] | [10]
inactive: all other assays above

CCOc1cccc(C2(N3CCN(c4ccccc4)CC3)CCC(C)CC2)c1 (stereo not drawn)
not listed: [9] | [10]
inactive: all other assays above

CCC[CH2][Sn]([Cl])([CH2]CCC)[CH2]CCC
active: [2] 0.552 µM | [3] 0.412 µM | [5] 0.522 µM
inactive: [1] | [4] | [6] | [8]

Cc1cccc(N)c1N
active: [1] 158 µM | [2] 30.3 µM | [4] 1.09 µM | [5] 30.5 µM | [10] 106 µM
inactive: [3] | [6] | [8]

c1ccc(NNc2ccccc2)cc1
inactive: [1] | [2] | [5] | [6] | [8]
active: [3] 100 µM

CCN(CC)CCO
not listed: [7] | [9] | [10]
inactive: all other assays above

CN(C)[C@@H]1C(=O)C(C(N)=O)=C(O)[C@@]2(O)C(=O)C3=C(O)c4c(O)cccc4[C@@](C)(O)[C@H]3C[C@@H]12
active: [2] 137 µM
not listed: [9] | [10]
inactive: all other assays above
